Measured values taken from PubChem BioAssay (NCI).
Compounds without any hit were thinned out: in the full panel of roughly 83,000, 20% have a hit.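 Cell lines were cultured in 96-well plates, exposed to a single compound concentration, and assessed for percent growth 48 hours later.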 Calls of active or inactive are those of the source. Rule for the calls: active = growth percent below 10; inactive = the rest.

What was measured:
Assay in all cases: NCI-60 one-dose screen, 48 h (100 = growth as untreated, 0 = no growth, -100 = all killed)
[1] = system: SK-MEL-2 melanoma; conditions: 10 µM unless noted
[2] = system: EKVX NSCLC; conditions: 10 µM unless noted
[3] = system: SN12C renal; conditions: 10 µM unless noted
[4] = system: TK-10 renal; conditions: 10 µM unless noted
[5] = system: ACHN renal; conditions: 10 µM unless noted
[6] = system: A498 renal; conditions: 10 µM unless noted
[7] = system: CCRF-CEM leukemia; conditions: 10 µM unless noted
[8] = system: MOLT-4 leukemia; conditions: 10 µM unless noted
[9] = system: RPMI-8226 leukemia; conditions: 10 µM unless noted
[10] = system: OVCAR-8 ovarian; conditions: 10 µM unless noted
[11] = system: OVCAR-5 ovarian; conditions: 10 µM unless noted
[12] = system: OVCAR-4 ovarian; conditions: 10 µM unless noted
[13] = system: SK-OV-3 ovarian; conditions: 10 µM unless noted
[14] = system: OVCAR-3 ovarian; conditions: 10 µM unless noted
[15] = system: HS 578T breast; conditions: 10 µM unless noted
[16] = system: NCI/ADR-RES ovarian; conditions: 10 µM unless noted
[17] = system: UO-31 renal; conditions: 10 µM unless noted
[18] = system: SR leukemia; conditions: 10 µM unless noted
[19] = system: IGROV1 ovarian; conditions: 10 µM unless noted
[20] = system: CAKI-1 renal; conditions: 10 µM

Measured: growth

CC(=O)N1N=C2N(Cc3ccccc3)C(=O)c3c(sc4c3CCCC4)N2C1c1cn(-c2ccccc2)nc1-c1ccc(Cl)cc1 (stereo unspecified)
inactive: [1] 98% | [2] 87.9% | [3] 103% | [4] 102% | [5] 96.6% | [6] 103% | [7] 92.4% | [8] 86.3% | [9] 87.9% | [10] 100% | [11] 101% | [12] 115% | [13] 88% | [14] 101% | [15] 93% | [16] 100%

Cc1[nH]c2ccc(F)cc2c1CCNC(=O)C1CCN(C(=O)c2ccc(-c3ccccc3)cc2)CC1
inactive: [1] 71.6% | [2] 44.2% | [3] 64.1% | [17] 36.5% | [6] 47.9% | [7] 54.1% | [8] 26.9% | [9] 44.5% | [10] 56.3% | [11] 90.1% | [12] 44.7% | [13] 63.8% | [19] 67.1% | [14] 63.8% | [15] 72.7% | [16] 49.6%
active: [18] 8.16%

O=S(=O)(Nc1cccc2cc(OS(=O)(=O)c3ccccc3)ccc12)c1ccccc1
inactive: [1] 66.9% | [2] 64% | [3] 70.1% | [17] 59.7% | [20] 71.4% | [6] 48.6% | [7] 61.9% | [8] 43.3% | [18] 25.5% | [9] 62.1% | [10] 75.2% | [11] 91% | [12] 71.3% | [13] 61.8% | [19] 72.5% | [14] 66.1% | [15] 57.3% | [16] 46.2%

COc1ccc(-c2[nH]c3ccccc3c2/C=C(\C#N)S(=O)(=O)c2ccccc2)cc1
active: [6] 2.31% | [7] 8.07% | [8] 6.08% | [18] 1.93% | [12] -14.3% | [14] -35.7% | [16] 0.134%
inactive: [1] 76.5% | [2] 14.1% | [3] 42.2% | [4] 91.7% | [5] 51% | [10] 44.4% | [11] 32.2% | [13] 29.2% | [19] 32.7% | [15] 23.8%

O=C(Nc1cccc(-n2ccc3c(NC(=O)c4ccccc4)nccc32)c1)c1cc(N2CCOCC2)cc(C(F)(F)F)c1
active: [1] -4.8% | [17] 9.78% | [6] 6.2% | [8] 0.605% | [18] -14.2% | [9] -42.4% | [10] 2.86% | [13] 5% | [19] 4.25% | [14] -34.8% | [16] 7.24%
inactive: [2] 36.8% | [3] 18.8% | [20] 23.5% | [7] 13.5% | [11] 19.3% | [12] 83.1%

CS(=O)(=O)Nc1cccc(-c2ccc3ncnc(Nc4cncc(Cl)c4)c3c2)c1
active: [1] 2.44% | [6] -34.1% | [8] 0.601% | [18] -10.5% | [9] -8.07% | [13] -7.86% | [19] -13.8% | [15] -2.64%
inactive: [2] 10.8% | [3] 52.5% | [17] 30.3% | [7] 17.1% | [10] 38.7% | [11] 56.7% | [12] 50.9% | [14] 31.9% | [16] 79.7%

O=C(Nc1ccc(-n2cc(-c3ccncc3)c(-c3ccc(O)c(Cl)c3)n2)cc1)c1cc(Cl)cc(Cl)c1
active: [1] 7.85% | [9] -19.5%
inactive: [2] 56.5% | [3] 35.8% | [17] 16.4% | [5] 16.2% | [6] 95.4% | [7] 16.9% | [8] 11.1% | [10] 30.3% | [11] 71.4% | [12] 78.1% | [13] 70.2% | [19] 43.2% | [14] 27% | [16] 28.7%

CCCCC(=O)Nc1nc2ccc(SCCC)cc2s1
active: [6] 9.34%
inactive: [1] 50.1% | [2] 59.7% | [3] 50.1% | [17] 37.5% | [5] 75.1% | [7] 44% | [8] 29.8% | [9] 15.7% | [10] 56.7% | [11] 69% | [12] 81.1% | [13] 66% | [19] 54.2% | [14] 22.8% | [15] 48.9% | [16] 13%

CCCCOc1nc2ccc(Cl)cc2cc1/C=C/C(=O)/C=C/c1ccc(Cl)cc1
inactive: [1] 101% | [2] 83.7% | [3] 92.1% | [17] 66.9% | [5] 81.5% | [6] 92.4% | [7] 76.2% | [8] 71.5% | [10] 70.2% | [11] 107% | [12] 91.5% | [13] 92.5% | [19] 45.8% | [14] 51.1% | [15] 76.8% | [16] 100%
active: [9] 0.229%

CCCCCCCC(=O)SCC/C=C/[C@@H]1CC(=O)NCc2nc(cs2)C2=N[C@@](C)(CS2)C(=O)N[C@@H](C(C)C)C(=O)N1
inactive: [2] 32.8% | [3] 35.5% | [17] 18.9% | [7] 21.3% | [11] 22.5% | [12] 31% | [15] 11.5% | [16] 84.5%
active: [1] -34.7% | [6] -50.3% | [8] 9.36% | [18] 6.51% | [9] -6.34% | [10] 5.08% | [13] -4.42% | [19] 0.908% | [14] -7.56%

O=C1COc2ccccc2C(=O)N1CCCCN1CCCCC1
inactive: [1] 95.4% | [2] 98.5% | [3] 99.2% | [17] 91.7% | [5] 99.2% | [6] 114% | [8] 83.2% | [18] 90.1% | [9] 70.9% | [10] 94.2% | [11] 95.9% | [12] 95% | [13] 80.4% | [19] 92% | [14] 110% | [15] 102% | [16] 98.8%

O=C(/C=C/c1ccco1)c1cccc(Nc2nc(Nc3ccccc3)nc(Nc3ccccc3)n2)c1
inactive: [1] 83.9% | [2] 77.8% | [3] 98.6% | [4] 141% | [5] 95.5% | [7] 56.4% | [8] 61.7% | [9] 38.8% | [10] 49.5% | [11] 83.6% | [12] 62.1% | [13] 90.5% | [14] 61.8% | [15] 92% | [16] 75.5%
active: [6] -34.7%

O=C(NOC1OC(CO)C(O)C(O)C1O)Nc1ccccc1 (stereo unspecified)
inactive: [1] 98.3% | [2] 102% | [3] 91.6% | [4] 109% | [5] 101% | [20] 92.1% | [6] 120% | [7] 91% | [8] 79.7% | [18] 75.2% | [9] 87.3% | [10] 103% | [11] 100% | [12] 105% | [13] 95.7% | [19] 111% | [14] 105% | [15] 103% | [16] 109%

COc1ccc2c(c1)C(=O)/C(=C/c1cccc(OCC(=O)c3ccccc3)c1)O2
inactive: [1] 75.1% | [2] 82.1% | [3] 32.9% | [4] 30.7% | [5] 45.1% | [6] 117% | [11] 37.8% | [13] 121% | [15] 52% | [16] 65.1%
active: [20] -98.1% | [7] -39.3% | [8] -52.4% | [9] -49.6% | [10] -29.9% | [12] -55.1% | [14] -84.4%

COc1ccc(-c2nn(-c3ccc(NC(=O)c4cc(Cl)cc(Cl)c4)cc3)cc2-c2ccncc2)cc1Cl
active: [9] -11.6%
inactive: [1] 49.9% | [2] 74.6% | [3] 85% | [17] 25% | [6] 50.9% | [7] 54.8% | [8] 18.9% | [18] 50.7% | [10] 77.5% | [11] 64.8% | [12] 89.6% | [13] 86.3% | [19] 85.3% | [14] 64.1% | [16] 69.7%

COc1ccc2c(c1)C(=O)/C(=C/c1ccc(OCC(=O)c3ccc(Cl)cc3)cc1)O2
inactive: [1] 87% | [2] 82% | [3] 92.2% | [4] 132% | [6] 148% | [7] 29% | [8] 20% | [9] 58.9% | [10] 84.9% | [11] 105% | [12] 78.4% | [13] 98.8% | [14] 83.7% | [15] 115% | [16] 98.8%
active: [20] -53.4%

CCCN1C(=O)CSC1=Nc1ccc2cc3ccc(N=C4SCC(=O)N4CCC)cc3nc2c1
active: [8] -18.8% | [9] 1.65%
inactive: [1] 38.1% | [2] 33.8% | [3] 75% | [4] 56.8% | [20] 36% | [6] 63.4% | [7] 31% | [10] 37.2% | [11] 89.2% | [12] 15.3% | [13] 74.5% | [14] 51% | [15] 31.6% | [16] 24.5%

O=C(Nc1ccc(-n2ccc3c(NC(=O)c4ccccc4)nccc32)cc1)Nc1ccc(Cl)c(Cl)c1
active: [1] -42.4% | [17] -61.4% | [20] -57.7% | [7] -34.6% | [8] 9.08% | [18] -30.3% | [9] -49.6% | [10] -45% | [12] -4.39% | [19] 4.31% | [14] -79.6% | [16] -34.4%
inactive: [2] 39.5% | [3] 10.7% | [6] 68.2% | [11] 50% | [13] 59.7%

O=c1[nH]ccc2nc(N3CCC(O)CC3)nc(Nc3cccc(C(F)(F)F)c3)c12
active: [8] 1.19%
inactive: [1] 25.2% | [2] 83% | [3] 61.4% | [4] 67.6% | [5] 67.6% | [20] 38.6% | [6] 93.6% | [7] 13% | [9] 62.6% | [10] 45.3% | [11] 137% | [12] 91.4% | [13] 32.3% | [19] 71.2% | [14] 68.5% | [15] 80.2% | [16] 32.9%
